Out of some 360,000 compounds screened, about 1,800 (0.5%) were called active. The full list was thinned out, with actives kept by preference. Unmarked numbers belong to inactive results.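 Rule for the calls: active = interference check ratio from 0.5 to 1.5 plus GFP to RFP signal ratio inhibition reaching or exceeding a fixed threshold (cut at about 30% in these data, passing the limit was not always enough); inactive = the rest.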
Test: suppressors of acrylamide-induced Pgst-4::GFP reporter in worms, primary screen, SKN-1 inhibitor project, whole organism, uHTS, GFP/RFP fluorescence ratio, strain VP596 (AID 624304)
Details: C. elegans VP596 Pgst-4::GFP/RFP ratio, 24 h, at 21.8 µM, active compounds read high

SMILES	inhibition
O=C(N/N=C\c1cccc(Br)c1)c1ccccc1-n1cccc1	49.3% (active)
CCc1ccc(-c2nc(SCC(=O)NC3CCCC3)n[nH]2)cc1	3.3%
CC(C)C[C@@H](COc1ccccc1)N1CCN(CC(C)C)CCC1=O	12.3%
CC(=O)N1CCN(c2ccccc2NC(=S)NC(=O)c2cc3ccccc3o2)CC1	6.86%
Cc1ccc(NC(=O)Cc2nc(COC(=O)C(C)NS(=O)(=O)c3ccc(C)cc3)cs2)cc1 (stereo unspecified)	-10%
COc1ccc(/C=C/C2=CC(C)(C)NC(=S)N2)c(OC)c1	-2.28%
COC(=O)c1ccc(C2NC(=O)NC(C)=C2C(=O)N(C)C)cc1 (stereo unspecified)	0.51%
O=C(OCC(=O)N1CCOCC1)c1ccc2ccccc2c1	-11.5%
CC(=O)NC1CC2CCCC(C1)N2CC(=O)Nc1ccccc1 (stereo unspecified)	-18.6%
Cc1cc(NC(=O)CCN2CCN(Cc3ccccc3)CC2)ccc1Br	1.51%
c1ccc2c(c1)OCCOCCOCCO2	2.75%
NS(=O)(=O)c1cccc(NC(=O)COC(=O)/C=C/c2ccco2)c1	0.905%
Cc1ccc(C)c(NC(=O)COC(=O)c2nn(C)c(=O)c3ccccc23)c1	0.693%
CCn1c(SCc2cc(=O)n3ccsc3n2)nc2ccccc21	13.5%
CN(Cc1nc2ccccc2c(=O)[nH]1)Cc1cc(=O)oc2ccc3ccccc3c12	14.1%
C=CCC1(C(=O)N(C)Cc2ccccc2)CCN(C(=O)OC(C)(C)C)CC1	4.4%
O=C(NC(c1ccc(-c2ccccc2)cc1)c1cnccn1)C1CCN(CCOc2ccc(Cl)cc2Cl)CC1 (stereo unspecified)	39.3% (active)
CCCNC(=O)C1CC(=O)N(c2ccc(OCc3ccccc3)cc2)C1 (stereo unspecified)	5.65%
CCC(=O)N1CCc2cc(S(=O)(=O)CCC(=O)N3CCN(c4ccccc4F)CC3)ccc21	20.2%
Cc1cccc(OCC(=O)Nc2ccccc2F)c1	11.3%
CC(Oc1ccc(Cl)cc1)c1ccnn1S(C)(=O)=O (stereo unspecified)	33.3% (active)
CC1(C)NC(=O)N(CCCCSc2ccc(Cl)cc2)C1=O	4.13%
Cc1cccc(NS(=O)(=O)c2ccc(C(=O)NCC(C)(C)N3CCOCC3)cc2)c1C	-5.62%
CC1=NNC(=O)C1Cc1c(Cl)cccc1Cl (stereo unspecified)	-3.65%

SMILES	inhibition
C#CCN(C[C@H]1[C@H](OC(=O)NC2CCCC2)[C@H](OC(=O)NC2CCCC2)C[C@H]2C(=O)N(c3ccccc3)C(=O)[C@@H]12)S(=O)(=O)c1ccc(C)cc1	11.9%
O=C(NCc1ccccc1)C1CCN(C(=O)Cc2ccccc2)CC1	9.03%
COC(=O)Nc1sc2nc(C)cc(C)c2c1-n1cccc1	6.78%
O=C1CCC([N+](=O)[O-])C(c2ccccc2Br)N1 (stereo unspecified)	9.01%
OC(c1nnc(-c2ccccc2)o1)c1cccs1 (stereo unspecified)	-9.63%
Cc1[nH]c(C)c(S(=O)(=O)N2CCN(c3cccc(C(F)(F)F)c3)CC2)c1C(=O)N1CCCC1	16.8%
Cc1nonc1C1CCCN1Cc1nc(-c2ccc(F)cc2F)oc1C (stereo unspecified)	10%
Cc1cc(N=Nc2ccc3ccccc3c2)ccc1O	44.4% (active)
CCn1c(=S)[nH]c2cc(S(=O)(=O)N3CCOCC3)ccc21	-5.66%
Clc1ccc(-c2cc(-c3ccccn3)on2)c(Cl)c1	65.8% (active)
Cn1nnnc1SCC(=O)Nc1cccc(S(=O)(=O)N2CCCCC2)c1	6.32%
NC(=O)C1(Nc2ccc(-c3ccccc3)cc2)CCCC1	13.2%
COc1cccc(OC)c1C(=O)Nc1ccc(Cc2ccncc2)cc1	-3.1%
CC(C)Nc1ccc(-n2nc3ccccc3[n+]2[O-])cc1	8.98%
Cc1oc(-c2ccccc2F)nc1CS(=O)CC(=O)NCCN1CCCCC1C (stereo unspecified)	5.11%
CCN(CC)P(=O)(/C(Cl)=C\Nc1c(C)n(C)n(-c2ccccc2)c1=O)N(CC)CC	38.6% (active)
O=S(=O)(Cc1cc(Sc2ccccc2)nc(-c2ccccc2)n1)c1ccccc1	44.9% (active)
O=C(CSc1c2c(nc3ccc(Cl)cc13)CCCC2)NCc1ccco1	82.7% (active)
C=C(C)c1cccc(C(C)(C)NC(=O)NCCN(CC)CC)c1	-10.6%
COc1cccc(CNC(=O)C2CCCN(c3ncnc4c3nc3n4CCCCC3)C2)c1 (stereo unspecified)	15.4%
CCCCOc1ccc(-c2nnc(-c3ccco3)o2)cc1	64.9% (active)
CCOC(=O)c1c(C(C#N)C#N)cc(C)nc1C	-3.86%
COc1cccc(CNC(=O)COc2cc(O)c3c(c2)OC(C)(C)CC3=O)c1	8.05%
CCCCCCCC(=O)OC(CN1CCCCCC1)CN1CCCC1=O (stereo unspecified)	0.0276%

SMILES	inhibition
COCCNc1nc(N)c([N+](=O)[O-])c(N2CCCCCC2)n1	23.7%
O=C(Nc1ccc(-c2nnc(-c3ccccc3)o2)cc1)c1ccc(Br)o1	34.6% (active)
C=C(C)c1cccc(C(C)(C)NC(=O)NC2CCCC2)c1	-1.51%
CC(=O)c1ccc(N2CCN(C(=O)c3ccc(Cl)c(S(=O)(=O)NC4CC4)c3)CC2)c(F)c1	14.2%
COc1ccccc1-c1nnc(-c2ccc(F)cc2)o1	45% (active)
CCCC1OC23CCCCC2C(C#N)(C#N)C1(C#N)C(=N)O3 (stereo unspecified)	39.2% (active)
COCCN(C(=O)COC(=O)Cc1cccc(OC)c1)c1c(N)n(Cc2ccccc2)c(=O)[nH]c1=O	5.12%
C=CCCC(=O)N1C[C@H]2CON(C)[C@H]2C[C@H]1c1cccc(Nc2ccccc2)c1	3.69%
O=C(/C=C/c1ccco1)NC(=S)N1CCCCC1	11.9%
Cc1nc2cc(NC(=O)CSc3nc4c(C)cccc4cc3C#N)ccc2s1	-3.68%
COc1cc(C(=O)Nc2nccs2)cc(OC)c1OC	41.9% (active)
Cn1c(SCC(=O)Nc2ccc(Br)cc2F)nnc1-c1ccco1	6.52%
CCc1ccc(OCC(=O)OCC(=O)c2c(N)n(C)c(=O)n(C)c2=O)cc1	-10%
CC(Oc1ccc(Cl)cc1Cl)C(=O)/C=C/N(C)C (stereo unspecified)	-7.74%
Cc1cccc2cc(C#N)c(N3CCCC3)nc12	32.6% (active)
COc1cccc(NC(=O)C(Sc2nnnn2C)c2ccccc2)c1 (stereo unspecified)	17.4%
COc1cc2c(C(=O)N3CCN(C)CC3)c(CSc3ccccc3)n(C)c2cc1Br	-4.81%
CC(O)c1nc2c(c(=O)n(C)c(=O)n2C)n1C (stereo unspecified)	1.19%
O=C1/C(=C/c2cccs2)CCc2ccccc21	41.9% (active)
COc1ccc2oc(N)nc2c1	3.43%
O=C(NC(=S)Nc1cccc2c(O)cccc12)c1cccc(Br)c1	41.4% (active)
CC1CCN(C(=O)Cn2nnnc2CN2CCOCC2)CC1	-17.8%
Cn1c(=NC(=O)C2CC2)sc2cc(F)cc(F)c21	38% (active)
O=S(=O)(Cc1cc(Cl)nc(-c2cccnc2)n1)c1ccccc1	-15.6%

SMILES	inhibition
CS(=O)(=O)N(CC(O)Cn1c2ccccc2c2ccccc21)c1cccc2ccccc12 (stereo unspecified)	5.96%
CN(Cc1ccccc1F)c1cc2c(c3c1ccn3C)C1CCC2O1 (stereo unspecified)	6.79%
CC1(C(=O)NS(=O)(=O)c2cccc(F)c2)CCN1C(=O)Cc1ccc(Cl)cc1Cl (stereo unspecified)	15.6%
Cc1nc2ccccn2c1C(=O)NN=C1CCN(C)CC1	8.18%
COc1ccccc1NC(=O)CCN1CCN(c2ccc(Cl)cc2)CC1	8.41%
Cc1ccc(-c2noc(-c3ccccc3C(=O)NCC3CCCO3)n2)cc1 (stereo unspecified)	-3.76%
COc1ccc(S(=O)(=O)NCc2cccnc2)cc1NC(=O)c1ccc(C)cc1	22.1%
O=C(NCc1cccnc1)c1nc(-c2cccs2)no1	7.29%
OCc1nc(CO)n(Cc2ccccc2)n1	-5.44%
O=C(CSc1nnnn1-c1ccccc1)NCc1ccco1	-15%
CN1CCN(C(=O)c2ccc(NC(=O)c3ccc(Br)o3)cc2)CC1	-9.6%
COCCN(C(=S)Nc1cccc(Cl)c1C)C(C)c1ccco1 (stereo unspecified)	2.25%
CN1CCN(c2ccccc2NC(=O)COc2ccc(C3CCCCC3)cc2)CC1	-4.71%
CNS(=O)(=O)c1ccc2c(c1)[nH]c(=S)n2C	45.2% (active)
Cc1cccc(N2CCN(C(=O)c3cccc(S(=O)(=O)N4CCc5ccccc5C4)c3)CC2C)c1 (stereo unspecified)	-16.8%
C=CCSc1nnc2c(n1)-c1cccc3cccc-2c13	53.1% (active)
CCOC(=O)C1=C(CNC2CCCCC2)NC(=O)NC1c1cc(C)ccc1C (stereo unspecified)	-5.96%
CC(C)Sc1nc(N)nc2c1ncn2C1OC(CO)C(O)C1O (stereo unspecified)	8.48%
COc1ccccc1C(=O)N(C1=NC(C)CS1)c1ccc(Cl)cc1 (stereo unspecified)	-17.9%
Cc1ccc(F)cc1NC(=O)CSCc1c(C)noc1C	-5.42%
CCCCNC(=O)CSc1nc2ccc(NC(=O)CSc3nnc(COc4ccccc4C)n3C)cc2s1	39.2% (active)
CCCCNC(=O)c1onc(CSc2cccc(OC)c2)c1C(=O)O	-12.1%
C=CCC1(C#N)C(=S)NC(C)=C(C(=O)OCC)C1c1ccccc1 (stereo unspecified)	20.2%
COc1cccc(CNc2nc(NCc3cccs3)nc3ccsc23)c1	6.96%
